# In the supplement of paper PMC11732987, “Enantioselective OTUD7B fragment discovery through chemoproteomics screening and high-throughput optimisation” (Communications Chemistry, 2025):
# Unmarked numbers belong to inactive results.
# Columns and labels:
# Assay in all cases: log2 ratio of Biotin-Ahx-Ub-VS probe labelling (fragment/DMSO); higher = less target engagement (more negative = stronger competition), active = hit call of the paper (q ≤ 0.05, log2 ratio ≤ -1)
# Conditions in all cases: compound concentration: 200 uM; treatment time: 3 h
# [1] = target: USP16 (UniProt Q9Y5T5)
# How it was run: (§1)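 Labelling with Biotin-Ahx-Ub-VS (0.5 µM final, 1 h) followed a 3 h triplicate treatment of HEK293T lysate (495 µg per sample, Tris/CHAPS/IGEPAL buffer with protease inhibitors) with fragment at 200 µM or vehicle. Labelled DUBs were NeutrAvidin-enriched, digested with LysC and trypsin, and run by diaPASEF LC-MS/MS. The values, average log2 fragment/vehicle ratios by unpaired t-test, come from global-median-normalised Spectronaut label-free quantities. Proteins with ≥2 unique peptides were used.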
# [2] = target: T1, USP19 (UniProt O94966)
# T1 sequence (whole entry): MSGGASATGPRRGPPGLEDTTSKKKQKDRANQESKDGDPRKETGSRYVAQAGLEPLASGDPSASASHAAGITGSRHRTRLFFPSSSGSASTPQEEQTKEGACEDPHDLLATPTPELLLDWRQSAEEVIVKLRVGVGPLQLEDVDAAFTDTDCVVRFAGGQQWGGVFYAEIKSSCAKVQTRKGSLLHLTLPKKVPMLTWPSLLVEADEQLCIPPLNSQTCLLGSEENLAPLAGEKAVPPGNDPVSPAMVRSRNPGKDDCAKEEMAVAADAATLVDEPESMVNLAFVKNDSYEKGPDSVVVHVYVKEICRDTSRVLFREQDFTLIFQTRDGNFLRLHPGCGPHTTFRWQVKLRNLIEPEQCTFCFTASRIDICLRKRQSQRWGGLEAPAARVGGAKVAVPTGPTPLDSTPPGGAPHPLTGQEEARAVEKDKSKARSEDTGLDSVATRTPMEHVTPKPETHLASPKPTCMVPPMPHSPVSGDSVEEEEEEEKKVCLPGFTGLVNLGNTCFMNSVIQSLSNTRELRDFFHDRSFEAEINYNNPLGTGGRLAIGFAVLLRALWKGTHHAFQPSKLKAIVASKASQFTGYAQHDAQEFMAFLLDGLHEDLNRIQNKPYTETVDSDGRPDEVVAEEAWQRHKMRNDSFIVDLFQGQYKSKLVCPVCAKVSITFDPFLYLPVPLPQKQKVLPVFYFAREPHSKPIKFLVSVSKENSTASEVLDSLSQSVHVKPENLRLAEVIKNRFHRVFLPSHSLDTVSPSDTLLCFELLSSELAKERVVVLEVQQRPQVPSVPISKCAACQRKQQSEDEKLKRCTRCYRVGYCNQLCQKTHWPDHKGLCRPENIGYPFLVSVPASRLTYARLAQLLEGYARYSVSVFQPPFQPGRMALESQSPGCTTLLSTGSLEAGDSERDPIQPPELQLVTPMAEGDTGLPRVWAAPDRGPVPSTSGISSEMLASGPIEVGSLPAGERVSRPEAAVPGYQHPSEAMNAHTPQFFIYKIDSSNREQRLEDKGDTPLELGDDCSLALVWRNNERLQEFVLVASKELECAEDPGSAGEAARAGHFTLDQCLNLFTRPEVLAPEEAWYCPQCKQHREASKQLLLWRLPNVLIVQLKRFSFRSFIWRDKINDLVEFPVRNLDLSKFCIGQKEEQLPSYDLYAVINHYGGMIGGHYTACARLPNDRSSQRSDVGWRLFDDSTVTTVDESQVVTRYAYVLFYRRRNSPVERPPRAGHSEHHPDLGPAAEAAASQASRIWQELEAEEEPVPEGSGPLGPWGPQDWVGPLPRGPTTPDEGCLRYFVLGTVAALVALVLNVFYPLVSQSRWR
# How it was run: as §1
# [3] = target: USP24 (UniProt Q9UPU5)
# How it was run: as §1
# [4] = target: T2, USP25 (UniProt Q9UHP3)
# T2 sequence (whole entry): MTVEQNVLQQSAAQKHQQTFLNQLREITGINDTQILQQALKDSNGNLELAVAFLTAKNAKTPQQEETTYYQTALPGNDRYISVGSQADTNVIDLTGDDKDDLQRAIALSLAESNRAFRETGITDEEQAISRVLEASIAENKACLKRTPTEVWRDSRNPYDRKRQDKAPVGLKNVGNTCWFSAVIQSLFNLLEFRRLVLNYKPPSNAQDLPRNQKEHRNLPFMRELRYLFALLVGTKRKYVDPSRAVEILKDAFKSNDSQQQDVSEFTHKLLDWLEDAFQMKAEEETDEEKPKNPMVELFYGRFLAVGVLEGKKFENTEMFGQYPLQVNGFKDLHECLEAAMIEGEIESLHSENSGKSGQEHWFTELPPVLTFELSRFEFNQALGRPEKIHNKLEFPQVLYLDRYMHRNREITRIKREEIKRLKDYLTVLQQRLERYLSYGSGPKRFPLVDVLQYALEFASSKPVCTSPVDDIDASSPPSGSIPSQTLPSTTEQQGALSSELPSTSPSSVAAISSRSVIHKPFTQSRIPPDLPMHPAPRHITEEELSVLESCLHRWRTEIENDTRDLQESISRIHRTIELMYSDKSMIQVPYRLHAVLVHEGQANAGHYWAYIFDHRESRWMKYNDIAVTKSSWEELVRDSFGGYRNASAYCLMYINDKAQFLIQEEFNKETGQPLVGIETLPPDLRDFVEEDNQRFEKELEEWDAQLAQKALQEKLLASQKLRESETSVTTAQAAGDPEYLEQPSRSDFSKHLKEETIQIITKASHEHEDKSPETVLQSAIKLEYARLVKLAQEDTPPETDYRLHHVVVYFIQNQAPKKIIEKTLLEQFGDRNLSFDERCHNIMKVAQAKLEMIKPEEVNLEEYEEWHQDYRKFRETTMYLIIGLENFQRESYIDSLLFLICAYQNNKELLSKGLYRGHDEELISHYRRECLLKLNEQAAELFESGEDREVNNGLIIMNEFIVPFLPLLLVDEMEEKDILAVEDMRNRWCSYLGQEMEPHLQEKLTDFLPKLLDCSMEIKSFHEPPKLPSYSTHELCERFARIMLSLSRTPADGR
# How it was run: as §1
# [5] = target: T3, USP28 (UniProt Q96RU2)
# T3 sequence (whole entry): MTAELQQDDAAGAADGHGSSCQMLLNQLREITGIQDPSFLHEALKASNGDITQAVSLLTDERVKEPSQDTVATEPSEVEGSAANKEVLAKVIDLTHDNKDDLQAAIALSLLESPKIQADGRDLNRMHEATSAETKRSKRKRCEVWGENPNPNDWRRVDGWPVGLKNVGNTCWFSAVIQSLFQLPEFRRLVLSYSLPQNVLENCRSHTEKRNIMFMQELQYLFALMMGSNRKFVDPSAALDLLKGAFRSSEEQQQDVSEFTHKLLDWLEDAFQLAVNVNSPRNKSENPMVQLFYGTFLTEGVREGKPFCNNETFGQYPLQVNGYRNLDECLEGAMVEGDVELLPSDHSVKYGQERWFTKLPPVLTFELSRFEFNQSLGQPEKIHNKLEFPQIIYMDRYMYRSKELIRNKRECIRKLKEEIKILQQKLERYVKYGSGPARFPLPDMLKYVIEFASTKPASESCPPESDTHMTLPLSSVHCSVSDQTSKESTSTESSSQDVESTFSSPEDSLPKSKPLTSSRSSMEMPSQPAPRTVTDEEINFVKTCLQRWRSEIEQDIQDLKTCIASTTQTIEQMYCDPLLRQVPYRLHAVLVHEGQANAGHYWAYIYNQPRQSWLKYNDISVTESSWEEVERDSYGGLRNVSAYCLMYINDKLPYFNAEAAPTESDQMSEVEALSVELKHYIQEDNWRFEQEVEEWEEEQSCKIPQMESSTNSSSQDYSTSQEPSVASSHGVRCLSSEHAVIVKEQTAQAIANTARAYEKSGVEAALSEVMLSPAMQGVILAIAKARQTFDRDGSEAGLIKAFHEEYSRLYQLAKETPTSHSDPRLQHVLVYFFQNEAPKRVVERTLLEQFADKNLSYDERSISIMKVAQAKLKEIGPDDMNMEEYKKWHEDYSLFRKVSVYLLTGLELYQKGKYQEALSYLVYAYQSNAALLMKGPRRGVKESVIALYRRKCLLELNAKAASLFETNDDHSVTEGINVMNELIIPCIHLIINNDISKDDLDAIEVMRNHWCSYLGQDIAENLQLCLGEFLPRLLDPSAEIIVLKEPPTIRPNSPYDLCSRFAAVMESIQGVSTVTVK
# How it was run: as §1
# USP16, sequence (Q9Y5T5 whole entry, looked up, the tested form may be a part): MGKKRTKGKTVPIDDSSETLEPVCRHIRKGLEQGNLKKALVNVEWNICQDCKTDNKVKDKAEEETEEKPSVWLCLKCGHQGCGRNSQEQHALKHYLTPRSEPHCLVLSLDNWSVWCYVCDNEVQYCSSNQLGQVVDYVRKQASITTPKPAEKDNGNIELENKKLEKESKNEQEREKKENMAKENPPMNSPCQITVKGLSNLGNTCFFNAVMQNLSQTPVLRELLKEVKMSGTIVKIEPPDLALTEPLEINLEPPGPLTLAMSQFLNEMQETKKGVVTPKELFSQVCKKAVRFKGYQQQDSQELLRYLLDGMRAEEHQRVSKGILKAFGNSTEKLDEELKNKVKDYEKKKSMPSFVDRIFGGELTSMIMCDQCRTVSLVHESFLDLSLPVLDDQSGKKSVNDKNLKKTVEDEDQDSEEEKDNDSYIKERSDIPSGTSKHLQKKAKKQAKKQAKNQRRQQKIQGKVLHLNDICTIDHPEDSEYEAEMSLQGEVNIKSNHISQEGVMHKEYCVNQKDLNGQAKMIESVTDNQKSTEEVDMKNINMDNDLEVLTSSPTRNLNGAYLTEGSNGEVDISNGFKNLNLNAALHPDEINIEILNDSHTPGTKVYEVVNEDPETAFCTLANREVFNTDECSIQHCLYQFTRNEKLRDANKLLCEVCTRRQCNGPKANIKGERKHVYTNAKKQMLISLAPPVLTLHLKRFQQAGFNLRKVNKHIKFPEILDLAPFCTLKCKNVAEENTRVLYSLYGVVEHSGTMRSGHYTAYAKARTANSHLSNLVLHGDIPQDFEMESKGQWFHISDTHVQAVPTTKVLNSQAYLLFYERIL
# USP24, sequence (Q9UPU5 whole entry): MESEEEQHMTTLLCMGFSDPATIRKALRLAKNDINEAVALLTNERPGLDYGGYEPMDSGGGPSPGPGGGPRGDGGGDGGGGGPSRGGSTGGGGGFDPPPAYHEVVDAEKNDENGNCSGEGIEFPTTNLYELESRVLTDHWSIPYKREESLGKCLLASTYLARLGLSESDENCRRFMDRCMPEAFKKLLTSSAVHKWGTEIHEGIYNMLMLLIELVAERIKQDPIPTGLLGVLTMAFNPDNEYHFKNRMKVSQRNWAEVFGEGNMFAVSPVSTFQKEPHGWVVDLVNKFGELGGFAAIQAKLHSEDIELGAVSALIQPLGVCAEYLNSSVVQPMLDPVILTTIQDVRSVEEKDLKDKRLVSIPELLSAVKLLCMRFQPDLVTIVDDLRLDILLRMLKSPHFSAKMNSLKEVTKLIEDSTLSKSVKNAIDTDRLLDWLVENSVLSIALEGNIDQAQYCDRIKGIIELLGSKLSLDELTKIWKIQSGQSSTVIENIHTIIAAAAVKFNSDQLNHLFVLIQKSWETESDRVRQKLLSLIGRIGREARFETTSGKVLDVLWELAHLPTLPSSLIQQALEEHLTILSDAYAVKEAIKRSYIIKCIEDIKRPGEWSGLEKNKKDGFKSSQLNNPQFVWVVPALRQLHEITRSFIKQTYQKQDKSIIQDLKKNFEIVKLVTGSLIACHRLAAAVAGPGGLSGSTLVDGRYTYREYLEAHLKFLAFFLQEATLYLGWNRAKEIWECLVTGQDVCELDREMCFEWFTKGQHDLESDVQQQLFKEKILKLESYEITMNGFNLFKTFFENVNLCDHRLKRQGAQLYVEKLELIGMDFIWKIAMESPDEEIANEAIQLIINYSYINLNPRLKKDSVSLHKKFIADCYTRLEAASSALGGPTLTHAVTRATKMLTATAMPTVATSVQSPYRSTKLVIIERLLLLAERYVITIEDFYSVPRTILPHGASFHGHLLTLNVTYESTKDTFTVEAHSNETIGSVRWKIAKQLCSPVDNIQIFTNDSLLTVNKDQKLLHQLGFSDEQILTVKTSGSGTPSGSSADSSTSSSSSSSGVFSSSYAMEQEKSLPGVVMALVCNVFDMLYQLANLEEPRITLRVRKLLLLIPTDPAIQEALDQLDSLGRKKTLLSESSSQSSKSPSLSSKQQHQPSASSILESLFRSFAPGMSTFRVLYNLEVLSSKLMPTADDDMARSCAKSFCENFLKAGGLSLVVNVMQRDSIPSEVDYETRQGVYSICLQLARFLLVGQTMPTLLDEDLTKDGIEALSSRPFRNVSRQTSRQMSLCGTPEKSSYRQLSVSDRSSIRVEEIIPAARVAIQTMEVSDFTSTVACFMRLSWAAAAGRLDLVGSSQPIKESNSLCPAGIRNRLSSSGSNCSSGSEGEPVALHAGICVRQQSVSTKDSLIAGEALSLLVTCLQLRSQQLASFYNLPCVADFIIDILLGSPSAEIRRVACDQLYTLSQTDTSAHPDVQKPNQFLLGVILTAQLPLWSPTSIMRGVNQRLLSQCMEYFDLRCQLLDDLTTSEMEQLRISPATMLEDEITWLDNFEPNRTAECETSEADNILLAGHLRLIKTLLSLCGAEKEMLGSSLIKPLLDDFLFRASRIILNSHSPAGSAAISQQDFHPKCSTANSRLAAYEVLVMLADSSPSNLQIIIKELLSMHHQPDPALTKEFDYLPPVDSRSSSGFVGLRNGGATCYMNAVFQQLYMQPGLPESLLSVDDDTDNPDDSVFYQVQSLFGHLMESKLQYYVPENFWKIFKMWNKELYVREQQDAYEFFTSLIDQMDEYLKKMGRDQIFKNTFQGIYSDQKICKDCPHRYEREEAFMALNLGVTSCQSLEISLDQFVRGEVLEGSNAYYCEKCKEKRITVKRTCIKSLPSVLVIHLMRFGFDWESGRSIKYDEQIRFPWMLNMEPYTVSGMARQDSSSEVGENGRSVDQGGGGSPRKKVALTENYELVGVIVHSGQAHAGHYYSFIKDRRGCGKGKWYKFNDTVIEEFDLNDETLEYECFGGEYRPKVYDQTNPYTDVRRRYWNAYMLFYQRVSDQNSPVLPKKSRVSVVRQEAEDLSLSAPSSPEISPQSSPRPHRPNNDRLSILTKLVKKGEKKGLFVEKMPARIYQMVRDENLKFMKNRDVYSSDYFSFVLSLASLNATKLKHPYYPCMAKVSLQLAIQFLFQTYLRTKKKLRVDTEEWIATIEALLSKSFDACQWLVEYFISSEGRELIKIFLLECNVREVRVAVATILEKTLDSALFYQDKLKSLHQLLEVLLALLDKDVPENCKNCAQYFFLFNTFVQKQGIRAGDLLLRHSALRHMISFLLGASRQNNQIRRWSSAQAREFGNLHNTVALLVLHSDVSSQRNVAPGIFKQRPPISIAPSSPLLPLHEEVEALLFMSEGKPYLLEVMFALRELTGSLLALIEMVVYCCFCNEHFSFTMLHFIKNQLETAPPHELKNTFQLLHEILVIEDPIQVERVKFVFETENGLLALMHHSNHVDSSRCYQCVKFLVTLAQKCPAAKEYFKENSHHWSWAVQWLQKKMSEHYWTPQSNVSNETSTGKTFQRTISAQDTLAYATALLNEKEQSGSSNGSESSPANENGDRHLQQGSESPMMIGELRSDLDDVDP
compound,measurement,setting,value
CS(=O)(=O)c1ccc(NC(=O)CCl)cc1,log2 ratio of Biotin-Ahx-Ub-VS probe labelling,[1],-0.145
same,log2 ratio of Biotin-Ahx-Ub-VS probe labelling,[2],-0.223
same,log2 ratio of Biotin-Ahx-Ub-VS probe labelling,[3],-0.247
same,log2 ratio of Biotin-Ahx-Ub-VS probe labelling,[4],-1.74 (active)
same,log2 ratio of Biotin-Ahx-Ub-VS probe labelling,[5],-1.38 (active)
